Test in all cases: DAPPL (digital affinity profiling via proximity ligation, sequencing); 10 mM Tris-HCl pH 7.5, 50 mM NaCl, 1 mM DTT, 4% glycerol, room temperature, 30 min; GST-TFs on glutathione beads, 16-mer random dsDNA library, 0.1% formaldehyde crosslink after washing; high values mean tight binding
Details in all cases: protein: recombinant; tags: N-terminal GST; dsDNA, one strand shown

One assay deals with T1, GABPA (Homo sapiens, UniProt Q06546 1-454).
T1 sequence: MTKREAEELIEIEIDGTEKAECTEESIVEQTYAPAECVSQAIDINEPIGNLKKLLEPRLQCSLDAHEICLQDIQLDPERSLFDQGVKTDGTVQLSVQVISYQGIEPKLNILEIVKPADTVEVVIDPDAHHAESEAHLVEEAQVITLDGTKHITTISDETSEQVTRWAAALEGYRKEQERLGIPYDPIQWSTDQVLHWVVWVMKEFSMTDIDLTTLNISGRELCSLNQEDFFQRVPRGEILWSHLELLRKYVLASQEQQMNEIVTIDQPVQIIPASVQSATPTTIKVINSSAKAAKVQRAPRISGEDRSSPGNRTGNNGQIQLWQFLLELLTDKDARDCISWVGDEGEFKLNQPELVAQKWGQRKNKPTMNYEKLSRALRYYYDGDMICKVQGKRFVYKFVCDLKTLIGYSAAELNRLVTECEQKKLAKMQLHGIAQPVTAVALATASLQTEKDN
The method in brief:
(§1)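 Each value of binding signal is a hexamer's read frequency for a factor divided by the same hexamer's frequency in the tag-only sample. Barcoded, bead-captured GST fusions of human transcription factors made in yeast were pooled with that sample and incubated with 200 nmole of a random double-stranded 16-mer DNA library in Tris/NaCl/DTT/glycerol buffer at room temperature for 30 min. Washing, 0.1% formaldehyde crosslinking, proximity ligation, PCR and Illumina NextSeq500 sequencing followed.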

A further assay addresses ELF1 (Homo sapiens, UniProt P32519 1-619). The method in brief:
as §1

The next assay concerns the target ETV5 (Homo sapiens, UniProt P41161 1-510). The method in brief: as §1
For the next assay, the target named is T2, ERF (Homo sapiens, UniProt P50548 1-548).
T2 sequence: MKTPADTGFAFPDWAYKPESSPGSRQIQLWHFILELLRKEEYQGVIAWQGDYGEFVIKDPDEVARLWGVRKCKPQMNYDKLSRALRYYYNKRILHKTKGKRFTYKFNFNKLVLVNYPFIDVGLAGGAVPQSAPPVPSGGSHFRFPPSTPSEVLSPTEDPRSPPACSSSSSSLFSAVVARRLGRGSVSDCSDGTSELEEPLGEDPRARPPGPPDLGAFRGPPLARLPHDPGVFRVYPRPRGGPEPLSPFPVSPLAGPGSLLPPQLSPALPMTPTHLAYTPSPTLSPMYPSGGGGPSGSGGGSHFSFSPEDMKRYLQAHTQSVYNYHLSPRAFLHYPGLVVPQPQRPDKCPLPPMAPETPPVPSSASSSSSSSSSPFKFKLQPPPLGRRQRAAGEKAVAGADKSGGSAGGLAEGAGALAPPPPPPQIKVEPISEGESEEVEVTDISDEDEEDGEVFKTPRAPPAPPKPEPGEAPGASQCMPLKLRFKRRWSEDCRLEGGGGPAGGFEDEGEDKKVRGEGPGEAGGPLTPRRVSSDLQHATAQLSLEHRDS
The method in brief:
as §1

The next assay addresses T3, ETV3L (Homo sapiens, UniProt Q6ZN32 1-361).
T3 sequence: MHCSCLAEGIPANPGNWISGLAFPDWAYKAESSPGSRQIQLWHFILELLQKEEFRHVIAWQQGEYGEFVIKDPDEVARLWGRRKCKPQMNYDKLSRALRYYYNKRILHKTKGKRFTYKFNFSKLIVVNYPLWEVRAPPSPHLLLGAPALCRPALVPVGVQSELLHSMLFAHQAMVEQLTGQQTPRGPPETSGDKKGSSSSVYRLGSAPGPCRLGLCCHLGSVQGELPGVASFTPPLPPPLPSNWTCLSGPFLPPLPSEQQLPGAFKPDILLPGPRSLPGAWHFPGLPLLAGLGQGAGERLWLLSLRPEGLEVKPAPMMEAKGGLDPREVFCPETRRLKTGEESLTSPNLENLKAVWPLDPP
The method in brief:
as §1

The target of a further assay is T4, ETV7 (Homo sapiens, UniProt Q9Y603 1-341).
T4 sequence: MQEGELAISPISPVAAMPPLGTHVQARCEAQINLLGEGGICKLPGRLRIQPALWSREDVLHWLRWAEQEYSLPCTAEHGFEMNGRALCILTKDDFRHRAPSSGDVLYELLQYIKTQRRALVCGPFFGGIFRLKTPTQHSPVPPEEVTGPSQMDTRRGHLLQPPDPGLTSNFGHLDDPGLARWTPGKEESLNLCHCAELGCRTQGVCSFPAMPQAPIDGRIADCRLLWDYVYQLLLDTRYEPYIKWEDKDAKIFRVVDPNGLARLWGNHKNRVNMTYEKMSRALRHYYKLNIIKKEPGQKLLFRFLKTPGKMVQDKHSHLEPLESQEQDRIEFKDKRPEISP
The method in brief: as §1

The target of another assay is T5, EHF (Homo sapiens, UniProt Q9NZC4 1-300).
T5 sequence: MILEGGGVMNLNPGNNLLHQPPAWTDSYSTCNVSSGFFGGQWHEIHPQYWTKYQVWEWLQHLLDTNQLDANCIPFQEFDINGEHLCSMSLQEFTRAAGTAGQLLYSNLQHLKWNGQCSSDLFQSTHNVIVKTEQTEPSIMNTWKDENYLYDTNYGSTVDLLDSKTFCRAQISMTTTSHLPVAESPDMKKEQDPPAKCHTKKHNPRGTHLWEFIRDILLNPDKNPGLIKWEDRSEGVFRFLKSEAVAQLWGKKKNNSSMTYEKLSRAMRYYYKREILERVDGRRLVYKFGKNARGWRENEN
The method in brief:
as §1

For a further assay, the target named is SPI1 (Homo sapiens, UniProt P17947 1-270). The method in brief:
as §1

The target of the next assay is T6, ELF3 (Homo sapiens, UniProt P78545 1-371).
T6 sequence: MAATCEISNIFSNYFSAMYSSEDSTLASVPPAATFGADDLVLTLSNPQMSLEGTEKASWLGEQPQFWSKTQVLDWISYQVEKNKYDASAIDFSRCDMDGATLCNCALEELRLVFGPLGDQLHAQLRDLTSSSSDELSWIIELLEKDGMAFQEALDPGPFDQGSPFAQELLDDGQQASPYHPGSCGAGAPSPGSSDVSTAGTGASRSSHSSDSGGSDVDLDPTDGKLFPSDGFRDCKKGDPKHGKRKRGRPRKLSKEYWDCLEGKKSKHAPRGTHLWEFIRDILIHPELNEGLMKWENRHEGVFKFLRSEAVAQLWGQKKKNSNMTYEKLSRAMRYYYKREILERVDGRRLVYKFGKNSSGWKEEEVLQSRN
The method in brief:
as §1

In a further assay the target is ETV1 (Homo sapiens, UniProt P50549 1-477). The method in brief: as §1
The next assay addresses T7, ETS2 (Homo sapiens, UniProt P15036 1-469).
T7 sequence: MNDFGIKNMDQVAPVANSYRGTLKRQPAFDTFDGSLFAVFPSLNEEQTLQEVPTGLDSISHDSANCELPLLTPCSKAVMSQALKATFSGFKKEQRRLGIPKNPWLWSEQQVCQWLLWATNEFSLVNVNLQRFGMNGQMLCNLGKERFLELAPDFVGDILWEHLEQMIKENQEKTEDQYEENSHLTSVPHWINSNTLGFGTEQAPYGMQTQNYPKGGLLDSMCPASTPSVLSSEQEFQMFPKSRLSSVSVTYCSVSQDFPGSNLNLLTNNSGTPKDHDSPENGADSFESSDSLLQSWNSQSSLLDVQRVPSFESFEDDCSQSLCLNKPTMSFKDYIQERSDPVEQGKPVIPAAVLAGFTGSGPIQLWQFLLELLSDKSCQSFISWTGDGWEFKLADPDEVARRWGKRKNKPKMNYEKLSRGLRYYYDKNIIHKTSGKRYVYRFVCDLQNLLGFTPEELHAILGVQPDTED
The method in brief:
as §1

In a further assay the target is T8, ETV3 (Homo sapiens, UniProt P41162-2 1-143).
T8 sequence: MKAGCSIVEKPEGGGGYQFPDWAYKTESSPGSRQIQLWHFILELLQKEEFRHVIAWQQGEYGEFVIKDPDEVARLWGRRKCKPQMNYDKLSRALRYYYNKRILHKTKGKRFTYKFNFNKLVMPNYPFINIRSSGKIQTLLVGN
The method in brief:
as §1

A further assay has as its target ETV6 (Homo sapiens, UniProt P41212 1-452). The method in brief: as §1

Sequence of ETV5 (P41161 whole entry): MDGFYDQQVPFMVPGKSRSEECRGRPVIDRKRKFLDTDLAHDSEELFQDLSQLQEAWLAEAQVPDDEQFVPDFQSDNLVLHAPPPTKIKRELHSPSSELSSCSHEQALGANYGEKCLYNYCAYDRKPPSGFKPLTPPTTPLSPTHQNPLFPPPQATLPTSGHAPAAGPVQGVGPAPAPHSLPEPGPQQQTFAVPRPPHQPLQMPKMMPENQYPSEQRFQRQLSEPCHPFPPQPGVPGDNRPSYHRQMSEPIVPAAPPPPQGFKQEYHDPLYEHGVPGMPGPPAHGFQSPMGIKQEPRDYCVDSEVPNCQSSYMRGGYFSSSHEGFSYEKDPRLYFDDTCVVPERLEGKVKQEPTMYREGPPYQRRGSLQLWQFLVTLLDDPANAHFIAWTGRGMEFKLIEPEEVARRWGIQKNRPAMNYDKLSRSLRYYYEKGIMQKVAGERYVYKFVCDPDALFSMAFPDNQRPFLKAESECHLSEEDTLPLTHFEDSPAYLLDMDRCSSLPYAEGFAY
Sequence of ETV6 (P41212 whole entry): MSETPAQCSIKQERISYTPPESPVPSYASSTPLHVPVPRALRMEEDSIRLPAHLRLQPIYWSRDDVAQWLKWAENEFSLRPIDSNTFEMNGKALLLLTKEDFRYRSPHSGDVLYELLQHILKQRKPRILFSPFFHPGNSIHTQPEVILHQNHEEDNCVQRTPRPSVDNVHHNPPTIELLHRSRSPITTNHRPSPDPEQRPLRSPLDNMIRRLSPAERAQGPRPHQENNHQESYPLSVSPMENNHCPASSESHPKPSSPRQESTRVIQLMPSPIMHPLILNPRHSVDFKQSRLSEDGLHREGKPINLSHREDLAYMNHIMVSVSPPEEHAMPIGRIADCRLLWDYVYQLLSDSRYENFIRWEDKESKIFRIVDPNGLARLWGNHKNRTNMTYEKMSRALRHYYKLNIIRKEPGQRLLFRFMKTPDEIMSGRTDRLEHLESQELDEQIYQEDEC
Sequence of ELF1 (P32519 whole entry): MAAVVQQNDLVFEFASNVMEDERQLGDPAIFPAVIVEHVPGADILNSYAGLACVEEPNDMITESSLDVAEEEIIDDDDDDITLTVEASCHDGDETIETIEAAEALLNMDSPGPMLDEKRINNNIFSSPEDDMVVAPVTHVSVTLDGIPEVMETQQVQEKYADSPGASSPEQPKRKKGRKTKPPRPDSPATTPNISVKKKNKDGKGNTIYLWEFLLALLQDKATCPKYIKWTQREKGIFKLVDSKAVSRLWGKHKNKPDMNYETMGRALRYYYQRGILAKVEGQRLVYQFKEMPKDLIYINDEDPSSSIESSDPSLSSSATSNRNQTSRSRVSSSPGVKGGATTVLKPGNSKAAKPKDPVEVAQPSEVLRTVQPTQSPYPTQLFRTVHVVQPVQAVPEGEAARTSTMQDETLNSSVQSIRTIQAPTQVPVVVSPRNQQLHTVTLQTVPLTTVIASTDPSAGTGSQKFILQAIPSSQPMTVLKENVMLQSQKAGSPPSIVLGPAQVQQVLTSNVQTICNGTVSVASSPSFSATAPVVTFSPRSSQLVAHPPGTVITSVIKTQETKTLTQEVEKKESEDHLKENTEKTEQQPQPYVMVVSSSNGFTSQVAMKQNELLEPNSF
Sequence of ETV1 (P50549 whole entry): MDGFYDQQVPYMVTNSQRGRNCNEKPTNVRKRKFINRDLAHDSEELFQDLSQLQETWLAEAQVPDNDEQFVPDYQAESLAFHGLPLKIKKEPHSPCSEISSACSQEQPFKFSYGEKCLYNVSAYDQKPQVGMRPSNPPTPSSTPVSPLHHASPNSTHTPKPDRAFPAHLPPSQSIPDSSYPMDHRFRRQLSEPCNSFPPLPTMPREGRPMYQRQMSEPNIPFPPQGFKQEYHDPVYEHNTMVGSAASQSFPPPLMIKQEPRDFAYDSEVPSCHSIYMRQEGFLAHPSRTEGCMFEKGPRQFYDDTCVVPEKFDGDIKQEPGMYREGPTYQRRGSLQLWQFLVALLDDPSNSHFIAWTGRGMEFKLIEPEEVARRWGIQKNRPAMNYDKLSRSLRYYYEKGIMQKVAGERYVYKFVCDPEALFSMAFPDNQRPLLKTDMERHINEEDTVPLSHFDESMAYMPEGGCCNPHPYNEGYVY

In the case of GCTAGA, the binding signal is 1.03 fold enrichment (6-mer frequency, TF over GST control) with GABPA; 1.01 fold enrichment (6-mer frequency, TF over GST control) in the assay with ELF1; 1.02 fold enrichment (6-mer frequency, TF over GST control) with ETV5; 1.07 fold enrichment (6-mer frequency, TF over GST control) with ERF; 1.04 fold enrichment (6-mer frequency, TF over GST control) with ETV3L; 1 fold enrichment (6-mer frequency, TF over GST control) with ETV7.
Regarding AGTAAA, the binding signal in the assay with GABPA is 1.02 fold enrichment (6-mer frequency, TF over GST control); in the assay with EHF, 1.03 fold enrichment (6-mer frequency, TF over GST control); in the assay with SPI1 it was 1.22 fold enrichment (6-mer frequency, TF over GST control); with ETV5 it was 1.05 fold enrichment (6-mer frequency, TF over GST control); in the assay with ELF3, 1.08 fold enrichment (6-mer frequency, TF over GST control); with ETV1, 1.04 fold enrichment (6-mer frequency, TF over GST control). Besides, the binding signal with ERF is 1.01 fold enrichment (6-mer frequency, TF over GST control); with ETS2, 1.02 fold enrichment (6-mer frequency, TF over GST control); in the assay with ETV3, 1.03 fold enrichment (6-mer frequency, TF over GST control); with ETV6, 1.11 fold enrichment (6-mer frequency, TF over GST control).
